# ± gives the standard deviation of the averaged measurements. In all, about 1,600 compounds were measured (“normalized growth (OD600, IQM-normalized) in LPM”: median about 1, lowest 2% from about 0.014 on). The list comes from a sample in which the lowest values are over-represented; it also holds similar structures and randomly drawn compounds.
# System: Salmonella enterica serovar Typhimurium SL1344
# Assay: normalized growth (OD600, IQM-normalized) in LPM (fraction of plate interquartile mean); higher = more bacterial growth (less inhibition)
# Details: LPM pH 5.8; 10 µM; 16 h
row,SMILES,normalized growth
1,CC(=O)NCCCS(=O)(=O)O,0.949 ± 0.11
2,CCN(CC)CCOc1ccc2c(c1)C(=O)c1cc(OCCN(CC)CC)ccc1-2,1.02 ± 0.083
3,Cc1cc(C)cc(OCC2CNC(=O)O2)c1 (stereo unspecified),1.02 ± 0.03
4,C[C@H]1COc2c(C3(N)CC3)c(F)cc3c(=O)c(C(=O)O)cn1c23,0.008373 ± 7.5e-05
5,CSCC[C@H](NC(=O)[C@H](Cc1c[nH]c2ccccc12)NC(=O)CCNC(=O)OC(C)(C)C)C(=O)N[C@@H](CC(=O)O)C(=O)N[C@@H](Cc1ccccc1)C(N)=O,1.09 ± 0.026
6,CN1CCN(c2cc3c(cc2F)c(=O)c(C(=O)O)cn3-c2ccc(F)cc2)CC1,0.0108 ± 0.00018
7,COc1c(N2CCNC(C)C2)c(F)cc2c(=O)c(C(=O)O)cn(C3CC3)c12 (stereo unspecified),0.0158 ± 0.0074
8,C[C@H]1O[C@@H](n2cc(F)c(=O)[nH]c2=O)[C@H](O)[C@@H]1O,0.412 ± 0.11
9,C#C[C@]1(O)CC[C@H]2[C@@H]3[C@H](C)CC4=C(CCC(=O)C4)[C@H]3CC[C@@]21C,0.987 ± 0.048
10,CNCC[C@H](Oc1cccc2ccccc12)c1cccs1,1.05 ± 0.046
11,CC[C@H](C)[C@H](N)C1=N[C@H](C(=O)N[C@@H](CC(C)C)C(=O)N[C@H](CCC(=O)O)C(=O)N[C@H](C(=O)N[C@H]2CCCCNC(=O)[C@H](CC(N)=O)NC(=O)[C@@H](CC(=O)O)NC(=O)[C@H](Cc3cnc[nH]3)NC(=O)[C@@H](Cc3ccccc3)NC(=O)[C@H]([C@@H](C)CC)NC(=O)[C@@H](CCCN)NC2=O)[C@@H](C)CC)CS1,1.06 ± 0.043
12,Nc1ccn([C@@H]2O[C@H](CO)[C@@H](O)[C@@H]2O)c(=O)n1,1.01 ± 0.067
13,COc1c(C)c2c(c(O)c1C/C=C(\C)CCC(=O)OCCN1CCOCC1)C(=O)OC2,1.01 ± 0.035
14,CC(C)c1nc(N(C)S(C)(=O)=O)nc(-c2ccc(F)cc2)c1/C=C/[C@@H](O)C[C@@H](O)CC(=O)O,1.03 ± 0.097
15,CC(=O)NC(Cc1ccccc1)C(=O)O (stereo unspecified),0.957 ± 0.064
16,C#CC1(O)CC[C@H]2[C@@H]3CCC4=CC(=O)CC[C@@H]4[C@H]3CC[C@@]21CC (stereo partly specified),0.941 ± 0.024
17,CCOC(=O)O[C@]1(C(=O)COC(=O)CC)CC[C@H]2[C@@H]3CCC4=CC(=O)C=C[C@]4(C)[C@H]3[C@@H](O)C[C@@]21C,1 ± 0.03
18,CCCCCNC(=N)N/N=C/c1c[nH]c2ccc(OC)cc12,1.09 ± 0.12
19,C#C[C@]1(OC(C)=O)CC[C@H]2[C@@H]3CCC4=CC(=O)CC[C@@H]4[C@H]3CC[C@@]21C,1.14 ± 0.03
20,Nc1[nH]cnc2ncnc1-2,0.993 ± 0.02
21,O=C(O)C1=C(CSc2nnnn2CS(=O)(=O)O)CS[C@@H]2[C@H](NC(=O)[C@H](O)c3ccccc3)C(=O)N12,1.01 ± 0.024
22,CCCc1nc(C)c2c(O)nc(-c3cc(S(=O)(=O)N4CCN(CC)CC4)ccc3OCC)nn12,1.02 ± 0.053
23,C=CC[C@@H]1/C=C(\C)C[C@H](C)C[C@H](OC)[C@H]2O[C@@](O)(C(=O)C(=O)N3CCCC[C@H]3C(=O)O[C@H](/C(C)=C/[C@@H]3CC[C@@H](O)[C@H](OC)C3)[C@H](C)[C@@H](O)CC1=O)[C@H](C)C[C@@H]2OC,0.857 ± 0.044

row,SMILES,normalized growth
1,O=C(O)CCNC(=O)c1ccc(/N=N/c2ccc(O)c(C(=O)O)c2)cc1,1 ± 0.051
2,CC(C)(C)CC(C)(C)c1ccc(O)c(Cc2ccc(Cl)cc2Cl)c1,0.861 ± 0.066
3,Nc1nc(=O)[nH]cc1F,0.742 ± 0.12
4,O=C(O)C(=O)O.[NH-][C@@H]1CCCC[C@H]1[NH-].[Pt+2],0.742 ± 0.017
5,NC1CCN(c2c(F)cc3c(=O)c(C(=O)O)cn(C4CC4)c3c2Cl)C1 (stereo unspecified),0.0132 ± 0.00024
6,CN1CC(=O)N2[C@H](c3ccc4c(c3)OCO4)c3[nH]c4ccccc4c3C[C@@H]2C1=O,1.19 ± 0.024
7,CCn1cc(C(=O)O)c(=O)c2cc(F)c(N3CCNCC3)cc21,0.0247 ± 0.0053
8,COc1ccc2cc1Oc1ccc(cc1)C[C@H]1c3c(cc4c(c3Oc3cc5c(cc3OC)CCN(C)[C@@H]5C2)OCO4)CCN1C,0.938 ± 0.024
9,Oc1ccc(OCc2ccccc2)cc1,0.91 ± 0.11
10,CN(Cc1cnc2nc(N)nc(N)c2n1)c1ccc(C(=O)NC(CCC(=O)O)C(=O)O)cc1 (racemic),0.665 ± 0.054
11,CC[C@H](c1ccc(O)cc1)[C@@H](CC)c1ccc(O)cc1,1.13 ± 0.018
12,CCC(=O)OCC(=O)[C@@]1(OC(=O)CC)[C@@H](C)C[C@H]2[C@@H]3CCC4=CC(=O)C=C[C@]4(C)[C@@]3(F)[C@@H](O)C[C@@]21C,1.06 ± 0.047
13,Cc1cc(NS(=O)(=O)c2ccc(N)cc2)no1,1.01 ± 0.022
14,O=C(O)c1cn(-c2ccc(F)cc2)c2cc(N3CCNCC3)c(F)cc2c1=O,0.0341 ± 0.0073
15,C[C@H]1COc2c(N3CCN(C)CC3)c(F)cc3c(=O)c(C(=O)O)cn1c23,0.00833 ± 0.00037
16,C=CC1=C(C(=O)O)N2C(=O)[C@@H](NC(=O)/C(=N\O)c3csc(N)n3)[C@H]2SC1,0.0112 ± 0.00049
17,CCC/C=C\C=C/C(=O)N[C@@H](CC(N)=O)C(=O)NC(CC(N)=O)C(=O)N[C@@H](C(=O)N[C@H](CCCN)C(=O)N[C@@H](C(=O)N[C@@H](C(=O)N[C@@H](C(=O)N[C@H](C(=O)N[C@@H](Cc1ccccc1)C(=O)N[C@H](CCCN)C(=O)NC(C(=O)N[C@H](C(=O)NC(C(=O)NCC(=O)N[C@@H](CC(C)C)C(=O)N[C@H](C)C(=O)NC(C(=O)O)C1CCC(O)C(Cl)C1)C1CCC(O)CC1)[C@H](C)O)C1CCC(O)CC1)[C@H](C)O)C1CCC(O)CC1)C1CCC(O)CC1)[C@H](C)O)C1CCC(O)CC1 (stereo partly specified) [RAMOPLANIN [A2 shown; 2mM]],1.31 ± 0.07
18,CO[C@@]1(NC(=O)CSCC#N)C(=O)N2C(C(=O)O)=C(CSc3nnnn3C)CS[C@@H]21,0.957 ± 0.052
19,O=C(O)c1ccc(S(=O)(=O)N(Cl)Cl)cc1,0.999 ± 0.013
20,CC(C)OC(=O)CCC/C=C\C[C@@H]1[C@@H](/C=C/[C@@H](O)COc2cccc(C(F)(F)F)c2)[C@H](O)C[C@@H]1O,1.032 ± 0.0058
21,C[C@@H](O)CN(CCN(C[C@@H](C)O)C[C@@H](C)O)C[C@@H](C)O,1.17 ± 0.054
22,C#C[C@]1(O)CC[C@H]2[C@@H]3CCc4cc(OC5CCCC5)ccc4[C@H]3CC[C@@]21C,0.954 ± 0.1
23,CC(=O)c1ccc2c(c1)N(CCCN1CCN(CCO)CC1)c1ccccc1S2,0.869 ± 0.053
